Test results reported in PubChem BioAssay (NCATS).
Inconclusive results are not listed. Unmarked numbers belong to inactive results. Calls follow the shape of the dose curve; as a rule, active = well fitted inhibition curve with a large enough effect; inconclusive = small, poorly fitted or top-dose-only effect; inactive = flat fitted curve, though single readings scatter.

molecular target: Calcium and integrin-binding protein 1 (Homo sapiens) (UniProt Q99828); test: Primary qHTS for Identification of Calcium Integrin Binding Protein 1 (CIB1) Competitor (AID 1508620); conditions: CIB1-GST / FITC-alphaIIb peptide fluorescence polarization; series mostly up to 114 µM; activity change, negative = inhibition: at the top concentration;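 also: GST tagged CIB1 binding a fluorescein labelled alphaIIb integrin peptide tracer; top concentration of the series differs between compounds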
Procedure, shortened: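 Fluorescence polarization competition: CIB1-GST (1 uM final) preincubated with compound 15 min at room temperature, then FITC-labeled alphaIIb peptide (100 nM final) added for another 15 min. Polarization read at Ex 480/Em 540.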
% is scaled to controls: 0 for no effect and ±100 for the full control effect.

Chain of Calcium and integrin-binding protein 1 (Homo sapiens) (Q99828 whole entry, looked up): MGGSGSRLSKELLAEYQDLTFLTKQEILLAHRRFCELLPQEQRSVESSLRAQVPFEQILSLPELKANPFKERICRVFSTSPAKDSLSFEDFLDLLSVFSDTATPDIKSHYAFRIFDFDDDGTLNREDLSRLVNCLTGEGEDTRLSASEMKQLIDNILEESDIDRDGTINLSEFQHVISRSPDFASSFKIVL

SMILES | activity change, negative = inhibition
CCCCc1ccc(C(=O)Nc2cc(-c3ccc(Cl)cc3)nn2-c2ccc(Cl)cc2)cc1 | 3.58%
CC1=C(C)C(=O)OC(C(C)C2CCC3C4CC=C5CC(OC6OC(COC7OC(CO)C(O)C(O)C7O)C(O)C(O)C6O)CC(O)C5(C)C4CCC23C)C1 (stereo not drawn) | 5.64% [at 30.2 µM]
COc1ccc([C@@H]2OC[C@H]3[C@@H]2CO[C@@H]3c2ccc(OC3OC(CO)C(O)C(O)C3O)c(OC)c2)cc1OC (stereo partly drawn) | -1.55% [at 57.7 µM]
CC(=O)O[C@@H]1[C@H](O[C@@H]2O[C@@H](CO)[C@H](O)[C@H]2O)[C@@H](O[C@@H]2O[C@@H](C)[C@H](O[C@@H]3OC[C@@H](O)[C@H](O)[C@H]3O)[C@@H](O)[C@H]2O)[C@H](OC(=O)[C@]23CCC(C)(C)C[C@H]2C2=CCC4[C@@]5(C)CC[C@H](O[C@@H]6O[C@H](C(=O)O)[C@@H](O)[C@H](O)[C@H]6O[C@@H]6O[C@H](CO)[C@H](O)[C@H](O)[C@H]6O)[C@@](C)(C=O)C5CC[C@@]4(C)[C@]2(C)CC3)O[C@@H]1C (stereo partly drawn) | -9.52% [at 12.4 µM]
COC(=O)C1=CO[C@@H](O[C@@H]2O[C@H](CO[C@@H]3O[C@H](COC(=O)/C=C/c4cc(OC)c(O)c(OC)c4)[C@@H](O)[C@H](O)[C@H]3O)[C@@H](O)[C@H](O)[C@H]2O)[C@@H]2C(CO)=CC[C@H]12 | -5.27% [at 30.2 µM]
CC(C)S(=O)(=O)N[C@H]1CCOC[C@@H]1c1ccc(-c2ccc(C#N)s2)cc1 | 3.17%
CC1(C)CC[C@]2(C(=O)OC3OC(CO)C(O)C(O)C3O)CC[C@]3(C)C(=CCC4[C@@]5(C)CC[C@H](OC6OC(C(=O)O)C(O)C(OC7OC(CO)C(O)C(O)C7O)C6O)C(C)(C)C5CC[C@]43C)C2C1 (stereo partly drawn) | -1.68% [at 30.2 µM]
CC(=O)N[C@H]1[C@H](O[C@H]2CC[C@@]3(C)C(CC[C@]4(C)C3CC=C3[C@@H]5CC(C)(C)CC[C@]5(C(=O)OC5OCC(O)C(O)C5O)CC[C@]34C)C2(C)C)O[C@H](COC2OC(C)C(O)C(OC3OC(C)C(O)C(O)C3O)C2O)[C@@H](O)[C@@H]1O (stereo partly drawn) | 0.669% [at 30.2 µM]
CC1=CC2C(CC1OC1OC(CO)C(O)C(O)C1O)C(C)CC(=O)C2C(C)C (stereo not drawn) | -6.49% [at 57.7 µM]
CN1CCC(Nc2nc(Nc3ccc(Oc4ccccc4)cc3)c3c(=O)[nH]cc(Br)c3n2)CC1 | -12.4%
CC(C)=CCC[C@](C)(O[C@@H]1O[C@H](CO)[C@@H](O)[C@H](O)[C@H]1O)[C@H]1CC[C@]2(C)[C@@H]1[C@H](O)CC1[C@@]3(C)CC[C@H](O)C(C)(C)C3[C@@H](O[C@@H]3O[C@H](CO)[C@@H](O)[C@H](O)[C@H]3O[C@@H]3OC[C@@H](O)[C@H](O)[C@H]3O)C[C@]12C (stereo partly drawn) | 4.73% [at 30.2 µM]
CC(NC(=O)C(O)C(C)C)C(=O)NC1C(=O)N(C)CCc2ccccc21 (stereo not drawn) | -0.298%
CC(C)(C)c1ccc(S(=O)(=O)Nc2ccc(Cl)cc2C(=O)c2cc[n+]([O-])cc2)cc1 | -5.23%
CC1(C)CCCC2(C)C(CO)C(CO)=CCC12 (stereo not drawn) | -1.19%
CC(=O)O[C@H]1[C@H](O[C@H]2[C@@H]3C=CO[C@@H](O[C@@H]4O[C@H](CO)[C@@H](O)[C@H](O)[C@H]4O)[C@@H]3[C@@]3(CO)O[C@@H]23)O[C@@H](C)[C@H](OC(=O)/C=C/c2ccccc2)[C@H]1OC(=O)/C=C/c1ccccc1 | 5.18% [at 30.2 µM]
O=C1C=CC(O)(/C=C/C(=O)OC[C@H]2O[C@@H](Oc3ccc(O)cc3)[C@H](O)[C@@H](O)[C@@H]2O)C=C1 | -6.8% [at 57.7 µM]
Cc1cccc(C)c1OCc1cc(C(=O)N2CCC(c3ccncc3)CC2)no1 | 0.299%
CC[C@@H](O)C[C@@H]1C(C)=C[C@@H]2CCCC[C@@H]2[C@@]1(C)C(=O)O | -0.914%
CC(C)CC(=O)O[C@@H]1OC=C(CO[C@@H]2O[C@H](CO)[C@@H](O)[C@H](O)[C@H]2O)[C@H]2[C@@H]3O[C@H]3[C@@](O)(CO)[C@@H]12 | 2.72% [at 57.7 µM]

SMILES | activity change, negative = inhibition
COc1cc2c(cc1OC)N1C(=O)C[C@]34C=CCN5CC[C@@H]2[C@@H](CC3)[C@]514 | -8.99% [at 57.7 µM]
C[C@@H]1O[C@@H](O[C@H]2[C@H](OC(=O)[C@]34CCC(C)(C)C[C@H]3C3=CCC5[C@@]6(C)C[C@H](O)[C@H](O[C@@H]7O[C@H](CO)[C@@H](O[C@H]8OC[C@](O)(CO)[C@H]8O)[C@H](O)[C@H]7O)[C@@](C)(CO)C6[C@H](O)C[C@@]5(C)[C@]3(C)C[C@H]4O)OC[C@H](O)[C@@H]2O)[C@H](O)[C@H](O)[C@H]1O[C@@H]1OC[C@@H](O)[C@H](O[C@@H]2OC[C@](O)(CO)[C@H]2O)[C@H]1O (stereo partly drawn) | -2.92% [at 12.4 µM]
COc1cccc(C(=O)N2CCN(C(=O)COc3cccc(C)c3)CC2)c1OC | 1.71%
C/C=C/C=C/C(=O)N1CC[C@]23c4ccccc4N[C@H]4N(C)c5cccc6c5[C@@]42CCN([C@H]6C2OC2(C)C)[C@H]13 (stereo partly drawn) | -0.198% [at 57.7 µM]
CC1=C2C3OC(=O)C(C)C3(O)CCC2(C)CCC1O (stereo not drawn) | -9.08%
CC(=O)O[C@@H]1c2c3c(cc(O)c2C(=O)O[C@@H]1C)O[C@@]1(C)[C@@H](O)C[C@H]2C(C)(C)C(=O)C=C[C@]2(C)[C@@H]1C3 | 1.49% [at 57.7 µM]
COc1ccc(-c2ccc(-c3cn(C(=O)N4CCCCC4c4ccccc4)nn3)cc2)cc1 (stereo not drawn) | 0.258%
CN(C)c1nc(NC2CCC(NC(=O)c3ccc(F)c(F)c3)CC2)nc2ccccc12 (stereo not drawn) | 6.63%
CCCCCCOc1cc2c(cc1N(C)c1ncc(C(=O)O)cn1)C(C)(C)CCC2(C)C | -8.02%
CC1=CC(=O)C2C(C)(C)CCC[C@]2(C)[C@H]1CO (stereo partly drawn) | -5.8%
CN1c2ccccc2C(=O)N2CCC3c4ccccc4NC3C21 (stereo not drawn) | -1.66% [at 57.7 µM]
CC(C)(C#N)c1ccc(N2C(=O)OCc3cnc4ccc(-c5cnc6ccccc6c5)cc4c32)cc1 | 7.14%
C[C@@H]1CN(Cc2ncccn2)C[C@H]1c1nc2c(cnn2C2CCOCC2)c(=O)[nH]1 | -8.54%
COc1cc(C)c(C(=O)Oc2cc(C)c(C(=O)Oc3cc(C)c(C(=O)NC(C)C(=O)O)c(O)c3)c(O[C@@H]3O[C@H](CO)[C@@H](O)[C@H](O)[C@H]3OC(C)=O)c2)c(OC)c1 (stereo partly drawn) | -7.06% [at 30.2 µM]
C/C=C/C=C/C(O)=C1\C(=O)[C@]2(C)C3C(C(=O)CC/C=C/C)=C(O)C4(C)C1[C@]1(C)O[C@@]4(O)[C@@]3(C)O[C@@]12O | -0.588% [at 57.7 µM]
C=C1C(O)C(O)C2(CC3C(C)=CCC4C(C)(CO)CCCC34C)OC2C1O (stereo not drawn) | 1.4% [at 57.7 µM]
C=CC(=O)Nc1cc(Nc2nccc(-c3c[nH]c4ccccc34)n2)c(OC)cc1N(C)CCN(C)C | -13.1%
CC1OC(OC2C(C)OC(OC3C(OC(=O)C45CCC(C)(C)CC4C4=CCC6C7(C)CCC(OC8OC(C(=O)O)C(O)C(O)C8OC8OC(CO)C(O)C(OC9OC(C)C(O)C(O)C9O)C8O)C(C)(CO)C7CCC6(C)C4(C)CC5)OC(CO)C(O)C3O)C(O)C2O)C(O)C(O)C1O (stereo not drawn) | -1.29% [at 12.4 µM]
COC1=CC(=O)CC(C)C12Oc1cc(OC)cc(O)c1C2=O (stereo not drawn) | 0.289%
